# Screening data from PubChem.
# Shown are actives, neighbours in structure and some others; about 7.1% of the full set was active somewhere.
# M1 agonist: M1 muscarinic receptor agonism | B-score at 10 µM | 64,000 tested, 3% active | CHO-M1 cells, Fluo-4 calcium fluorescence, agonist mode; hits give high values;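 active means fluorescence rise, raw or as B-score row- and column-corrected plate score, outside the 99.7% band of its plate's samples, either direction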
# Pyk2 oligo antag: Pyk2 (human) oligomerization antagonism; Q14289; Q293 cells, Pyk2 FERM NanoBiT luminescence; hits give low values; z-score (the deposit names both 25 µM and 10 µM); 99,000 tested, 0.83% active; AID 1347419;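 active means Z-score of -3 or lower, scaled per plate to the spread of control and sample wells; inactive means z-score above -3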;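 further: negative z-score means lost luminescence so less FERM oligomerization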
# M1 antagonist: M1 muscarinic receptor (rat) antagonism; P08482; CHO-M1 cells, Fluo-4 calcium, ACh EC80 antagonist mode; hits give low values; B-score at 10 µM; 64,000 tested, 3.4% active; AID 628;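 active means calcium fluorescence response, raw or row-and-column corrected B-score, differing from the plate sample mean either way at a set confidence level, mostly lower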
# Target sequence (P08482 whole entry, looked up): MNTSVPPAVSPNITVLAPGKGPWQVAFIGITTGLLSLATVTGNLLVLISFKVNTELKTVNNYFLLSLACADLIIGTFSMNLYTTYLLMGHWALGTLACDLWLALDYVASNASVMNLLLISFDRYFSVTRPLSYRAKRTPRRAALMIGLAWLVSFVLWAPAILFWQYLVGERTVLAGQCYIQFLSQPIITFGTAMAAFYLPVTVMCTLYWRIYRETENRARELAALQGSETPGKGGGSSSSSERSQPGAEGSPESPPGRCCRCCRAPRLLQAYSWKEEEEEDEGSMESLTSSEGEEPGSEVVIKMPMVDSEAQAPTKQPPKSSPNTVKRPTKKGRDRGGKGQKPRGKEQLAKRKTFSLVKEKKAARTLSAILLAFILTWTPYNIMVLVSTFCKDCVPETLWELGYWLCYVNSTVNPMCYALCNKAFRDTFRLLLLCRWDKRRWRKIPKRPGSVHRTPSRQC
# Cav32 inh: human Cav3.2 channel inhibition, primary screen; O95180; Cav3.2-expressing cells, Fluo-4 calcium fluorescence FDSS; hits give low values; B-score at 10 µM; 100,000 tested, 4% active; AID 449739;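 active means single-dose well whose peak fluorescence ratio is a statistical outlier from its plate by either plate-standardised score or position-corrected B-score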
# Active calls of the source: *; x = not tested or not shown.
SMILES,M1 agonist,Pyk2 oligo antag,M1 antagonist,Cav32 inh
CCOC(=O)c1c(N)sc(C(O)(C(F)(F)F)C(F)(F)F)c1-c1ccc(OC)cc1OC,2.5,-2.9,1.5,-4.9*
CCOC(=O)c1nnc2cc(-c3ccc(Br)cc3)nn2c1C,-0.63,-0.55,0.18,0.29
CCOC(=O)/C(C#N)=C1/C=C(C)NC(c2ccccc2O)=N1,16*,-2.9,-7.1*,-3
CC(C)(C)OC(=O)N1CCC[C@H]1c1nnc(SCc2ccc(Cl)cc2Cl)o1,0.38,-2.1,-0.057,-5.8*
N#CC1=C(N)NC(SCc2ccccc2)=C(C#N)C12CCCCC2,0.72,-0.95,-1.4,x
CN(C)c1oc(-c2ccccc2Cl)nc1S(=O)(=O)c1ccccc1,0.52,x,0.42,-6.3*
COc1ccc(CC(=O)Nc2ccc(-c3noc(-c4cccc(OC)c4)n3)cc2)cc1,-0.49,0.91,0.8,-4.2*
Cc1ccc(C2CC(=O)Nc3cc4c(cc32)OCO4)o1 (centres undefined),x,0.62,x,-0.58
CCn1c(CNC(=O)Cc2ccc(OC)cc2)nnc1SCC(=O)Nc1nccs1,0.39,-1.6,-0.11,-1.6
O=S(=O)(NCc1cc(-c2ccccc2Cl)no1)c1ccc(Cl)cc1,x,0.52,x,-7.2*
CCNC(=O)NC(=O)CSc1ccccc1F,x,-0.21,x,x
Cc1ccc(CNc2oc(-c3ccco3)nc2S(=O)(=O)c2ccccc2)cc1,x,0.78,x,-4.7*
Nc1ccccc1C(=O)NCc1ccc(Cl)cc1,x,0.21,x,x
Cc1nnc(SCC(=O)Nc2nsc(-c3ccc(C(C)(C)C)cc3)n2)s1,x,x,x,-7.6*
COc1ccc(N(C)C(=O)c2ccc3nc(-c4ccccc4)c(-c4ccccc4)nc3c2)cc1,x,-2.7,x,-8.8*
CCOC(=O)C1=C(NC(=O)c2ccc(Br)o2)Nc2ccccc2N=C1,-0.24,-0.34,0.51,0.38
Cc1nn(Cc2cccc(C(=O)NC34CC5CC(CC(C5)C3)C4)c2)c(C)c1Br,x,-1.3,x,-6.4*
CC(C)N(C(=O)CSc1nc2ccccc2n1Cc1ccc(F)cc1)C(C)C,x,-1.6,x,-6.3*
CCOC(=O)c1cnn(-c2ccccc2)c1-n1cccc1C(=O)C(=O)Nc1ccc(OC)cc1,x,-0.51,x,-3.3
O=C(NCCc1csc(-c2cccnc2)n1)c1cccs1,-0.51,x,-0.29,x
COc1ccc(Cl)cc1N(CC(=O)Nc1ccc2c(c1)OCCO2)S(C)(=O)=O,-1.1,-0.84,-0.0022,-1.1
COC(C[C@@H]1O[C@H]1C(=O)[C@@H](C)OCc1ccccc1)OC,x,x,x,0.72
O=C(COC(=O)c1cc(=O)[nH]c2ccccc12)NC(=O)NC1CCCCC1,0.1,-3.7*,-0.93,0.73
CCOc1ccc(NC2c3ccccc3C(=O)N2Cc2ccc3c(c2)OCO3)cc1 (centres undefined),x,x,x,-3.1
CN(C)c1oc(-c2ccccc2Cl)nc1C#N,-0.34,0.02,0.54,x
SMILES,M1 agonist,Pyk2 oligo antag,M1 antagonist,Cav32 inh
Cc1c(NC(=O)c2cc3ccccc3oc2=O)c(=O)n(-c2ccccc2)n1C,x,0.33,x,0.56
COc1ccc(C2NC(=S)N(c3ccccc3)C(C)=C2C(=O)Nc2ccccc2)cc1 (centres undefined),x,-0.43,x,-2.7
CN(CC(=O)Nc1ccccc1Br)Cc1nc2ccccc2c(=O)[nH]1,x,0.87,x,x
CCC(C)NC(=O)CC1Oc2ccc(C)cc2NC1=O (centres undefined),0.17,x,0.67,0.32
CCOC(=O)CSc1nc2ccccc2c(=O)n1CCN1CCOCC1,0.52,0.43,-0.49,0.4
Cc1ccc(NC(=O)/C(=C/c2cccs2)NC(=O)c2ccco2)c(C)c1,x,0.13,x,x
COc1ccc(-c2nnc3ccc(SCC(=O)N4CCN(c5ccccc5)CC4)nn23)cc1,4.4*,x,-0.4,x
Cc1ccc(NC(=O)CSc2nccn2Cc2ccccc2)cc1C,x,-0.1,x,-8*
CCn1ncc(/C=N\NC(=O)c2ccc3c(c2)c(C)c(C)n3Cc2ccccc2)c1C,x,-1.9,x,-5.7*
O=C(NCc1ccccn1)C1CCN(Cc2cnn(-c3ccccc3)c2-n2cccc2)CC1,x,0.05,x,1.2
CCCn1c(=O)c(C(=O)Nc2c(C)n(C)n(-c3ccccc3)c2=O)c(O)c2ccccc21,-0.013,1.2,-11*,x
Cc1ccc(C(=O)C(OC(=O)CN2C(=O)c3ccccc3C2=O)c2ccccc2)cc1C (centres undefined),x,-0.59,x,-5.1*
CC(=O)Nc1ccc(S(=O)(=O)Nc2nc3ccccc3nc2N2CCc3ccccc3C2)cc1,x,-0.73,x,x
O=C(c1ccc(Cl)c(Cl)c1)N(Cc1ccco1)c1ccc(O)cc1,0.56,-2.1,-0.019,-7.4*
O=C(c1cc(-c2ccc(O)cc2)on1)N1CCc2ccccc2C1,-0.93,x,0.021,-6.2*
